ABHD5-PLIN5 inh = inhibitors of human ABHD5-perilipin-5 interaction; 360,000 tested, 0.78% active; inhibition, % at 4 µM; Q00G26+Q8WTS1; Split G. princeps luciferase complementation, luminescence, 4 h;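 active = inhibition above the mean inhibition across every tested compound plus 3 SD, cut at about 22% in these data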;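 also: 0% = DMSO only wells and the 100% control is not disclosed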
MBD2 DNA inh = MBD2-methylated oligo binding inhibition. AID 686964. Q9UBB5. TR-FRET, MBD2 binding to methylated oligonucleotide. inhibition, % at 4.4 µM. 370,000 tested, 0.31% active; in the data active = inhibition above about 13%
UHRF1 binding = human UHRF1 methylated DNA binding inhibitors | Q96T88 | UHRF1 binding to methylated oligo, TR-FRET | inhibition, % at 4.4 µM | 370,000 tested, 0.75% active; in the data active = inhibition above about 21%;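 also: UHRF1 SRA domain binding a hemimethylated CpG hairpin DNA probe; 0% = median of test compound wells and 100% = reference inhibitor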
LEDGF integ inh = blocks HIV-1 LEDGF/p75-dependent DNA integration | TR-FRET IN-LEDGF/p75 DNA integration, Eu/Cy5 | inhibition, % at 3.7 µM | 370,000 tested, 0.64% active | AID 743269;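 active = inhibition above the screen-wide mean plus 3 SD, cut at about 13% in these data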;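 also: signal is the Cy5 over europium emission ratio at 671 and 618 nm; 0% = plate median of compound wells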
PRMT1 FP inh = blocks human protein arginine methyltransferase 1 | AID 652257 | inhibition, % at 2.79 µM | recombinant PRMT1, activity-based probe fluorescence polarization | 370,000 tested, 1.3% active | Q99873;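 active = inhibition above about 21% made by adding two undisclosed values, limit read from the data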
rCAG RNA binder = r(CAG) repeat RNA binding; TO-PRO-1 dye displacement fluorescence; inhibition, % at 3 µM; AID 651821; 370,000 tested, 1.3% active;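 active = inhibition above the plate cutoff, the mean of all test compounds on that plate plus 3 SD, cut at about 35% in these data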;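 also: 0% = DMSO alone and 100% = 100 µM mitoxantrone as full dye displacement; higher means more dye released from RNA so lower well fluorescence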
ABHD5-PLIN5 conf = confirmation of human ABHD5-PLIN5 interaction inhibitors; AID 651612; 2,200 tested, 67% active; inhibition, % at 4 µM; biochemical ABHD5-PLIN5 interaction, luminescence; shares compounds with ABHD5-PLIN5 inh; in the data active = inhibition above about 23%;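 also: 0% = DMSO vehicle wells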
HNF4 counter = active in HNF4 split-luciferase counter-screen for ABHD5-PLIN5 inhibitors | shares compounds with ABHD5-PLIN5 inh | HNF4 dimerization, luminescence, biochemical | inhibition, % at 4 µM | 2,200 tested, 77% active;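 active = mean inhibition across replicate wells exceeding the computed hit threshold, cut at about 13% in these data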;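 also: light from luciferase halves that rejoin when HNF4 fusion proteins dimerize; 0% = DMSO only wells and the 100% control is not given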
Target sequence (P41235 whole entry, looked up, the tested form may be a part): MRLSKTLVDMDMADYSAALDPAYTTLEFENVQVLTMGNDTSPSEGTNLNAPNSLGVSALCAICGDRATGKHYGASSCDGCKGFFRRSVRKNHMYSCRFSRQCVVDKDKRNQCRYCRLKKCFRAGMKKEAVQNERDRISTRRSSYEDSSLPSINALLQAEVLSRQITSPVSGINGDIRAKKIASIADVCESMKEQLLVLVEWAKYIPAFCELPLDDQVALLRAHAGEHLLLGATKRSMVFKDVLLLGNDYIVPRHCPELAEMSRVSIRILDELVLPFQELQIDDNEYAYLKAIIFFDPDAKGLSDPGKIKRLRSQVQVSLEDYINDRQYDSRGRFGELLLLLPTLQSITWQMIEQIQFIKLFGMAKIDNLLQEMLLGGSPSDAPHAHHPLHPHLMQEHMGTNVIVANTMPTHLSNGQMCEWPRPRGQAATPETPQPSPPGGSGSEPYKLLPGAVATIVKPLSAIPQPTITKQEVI
* marks the source's active call; other numbers are inactive results; x = not tested or not shown. Rows were chosen to be rich in hits. Some 4.1% of all compounds tested hit in one or more screens of this group.

SMILES | ABHD5-PLIN5 inh | MBD2 DNA inh | UHRF1 binding | LEDGF integ inh | PRMT1 FP inh | rCAG RNA binder | ABHD5-PLIN5 conf | HNF4 counter
O=C1C=CC(O)(c2cc(=O)c3c(O)cc(O)cc3o2)C=C1 | 89* | 3 | 3 | 7 | 17 | 1 | 101* | 106*
COc1ccc(N(CC(=O)NC2CC3CCC2C3)S(=O)(=O)c2ccccc2)cc1OC (configuration not stated) | 4 | 0 | -1 | -3 | -2 | -3 | x | x
Cc1nc2c(nc1C)C(=O)c1ccccc1C2=O | -14 | -11 | -1 | 2 | 1 | 0 | x | x
COC1=CC(=O)C(OC)=C(OC)C1=O | 26* | -7 | -6 | 1 | 3 | 1 | 52* | 73*
COc1ccccc1NC(=O)CC1C(=O)NCCN1C(=O)Nc1ccc(Cl)c(Cl)c1 (configuration not stated) | 24* | 4 | -1 | -1 | 1 | 16 | 13 | 6
COc1cc2c(cc1OC)CN(C(=O)CSC1=NCCS1)CC2 | -4 | 2 | -1 | -2 | 4 | 3 | x | x
Cc1ccccc1C(=O)NCC(=O)OC(C)C(=O)NCc1ccco1 (configuration not stated) | 25* | -5 | 0 | 2 | -5 | 4 | 5 | 2
CCCCN(C(=O)c1cccc(-c2ccc(OC(C)=O)cc2)c1)c1c(N)n(CCC)c(=O)[nH]c1=O | 9 | -2 | 73* | 4 | -3 | -2 | x | x
O=[N+]([O-])c1ccc(N2CCc3ccccc3C2)cc1 | 31* | -2 | -2 | 3 | 1 | -1 | 60* | 58*
Cc1ccc(Cl)c(NC(=O)COC(=O)CNS(=O)(=O)/C=C/c2ccccc2)c1Cl | 44* | -4 | 4 | 6 | -1 | 8 | 3 | 6
NC(=O)NCCC1=CCCCC1 | 3 | -6 | -2 | -2 | -2 | -2 | x | x
C=C1C(=O)C2=CC1CCC(=O)C1(C)CCC(OC(C)=O)C(C)(C)C1CC2O (configuration not stated) | 44* | 0 | -1 | -4 | 4 | 0 | 58* | 92*
COC(=O)[C@]12C[C@H](CC(=O)N3CCCCC3)C(=O)N(CCC3=CCCCC3)C1=C[C@H](C(C)C)O[C@@H]2C1CC1 | x | 1 | -1 | 0 | 1 | -1 | x | x
COc1cc2c(cc1OC)C(=O)C(Br)CC2 (configuration not stated) | 82* | x | x | x | x | x | 5 | 16*
O=C(N/N=C/C(Br)=C/c1ccccc1)c1cc(-c2ccco2)[nH]n1 | 25* | 3 | -1 | 1 | 14 | 26 | 22* | 72*
CC(Oc1ccccc1F)C(=O)NNC(=O)c1ccc(F)c(S(=O)(=O)N2CCOCC2)c1 (configuration not stated) | 63* | -2 | -2 | 1 | 3 | 1 | 2 | 2
Cc1cc(O)cc(=O)n1-c1cccc([N+](=O)[O-])c1 | x | 1 | 0 | -4 | 1 | 2 | x | x
O=C1/C(=C/c2cccc([N+](=O)[O-])c2)CCc2ccccc21 | 37* | 6 | 6 | -3 | 7 | -3 | 56* | 46*
COc1ccccc1N1CCN(Cc2cc(Br)c(O)c3ncccc23)CC1 | 25* | -1 | -10 | 4 | 4 | 10 | 14 | 14*
Cc1ccc(/C=C2\Sc3ccccc3C2=O)s1 | 4 | -5 | -2 | 2 | 1 | 15 | x | x
CC(=O)/C=C1/C(=O)Nc2ccccc21 | 44* | -2 | -1 | -5 | 11 | 3 | 71* | 81*
Cc1ccc(/C=C/C(=O)c2cc(Br)ccc2OC(=O)c2ccco2)cc1 | 74* | -5 | 0 | -1 | 1 | 4 | 95* | 74*
COC(=O)CC(=O)CC(NS(=O)(=O)c1ccc(C)cc1)c1ccccc1 (configuration not stated) | x | 1 | 0 | -1 | -3 | 5 | x | x
NC1=NC(=O)/C(=C\c2cc([N+](=O)[O-])ccc2Cl)S1 | 25* | 5 | 3 | 0 | 2 | 5 | 24* | 19*
Cc1ccccc1-n1c(C)cc(/C=N/Nc2ccc([N+](=O)[O-])cn2)c1C | -4 | 3 | -4 | 2 | 1 | 6 | x | x
SMILES | ABHD5-PLIN5 inh | MBD2 DNA inh | UHRF1 binding | LEDGF integ inh | PRMT1 FP inh | rCAG RNA binder | ABHD5-PLIN5 conf | HNF4 counter
CCOc1cc(CNCCO)cc(Br)c1OCc1ccc(Cl)cc1 | 25* | 4 | 4 | -4 | -1 | 10 | 16 | 8
COc1nc(N(C)C)nc(N(OC)S(=O)(=O)c2ccccc2Cl)n1 | 5 | 0 | -1 | -1 | 0 | -4 | x | x
O=C(Cn1nnc(-c2ccccc2F)n1)Nc1ccc(Cl)c(Cl)c1 | x | -4 | 1 | -2 | -2 | 5 | x | x
CCN(CC)C(=O)CC[C@@H]1CC[C@]2(CCCN(Cc3cccs3)C2)O1 | x | 2 | 2 | 0 | -2 | 0 | x | x
COc1ccc(C(=O)/C=C(\Nc2ccc(F)cc2)c2ccc(OC)cc2OC)c(OC)c1 | x | 3 | -1 | 1 | 3 | 7 | x | x
CC(C)(C)c1ccc(S(=O)(=O)N2CCCC(C(=O)N3CCN(Cc4ccccc4)CC3)C2)cc1 (configuration not stated) | x | -2 | -2 | 4 | -3 | 4 | x | x
COc1ccc(NC(=O)CCc2nnc3ccc(NCc4ccco4)nn23)cc1OC | 34* | -3 | -2 | 2 | -1 | 4 | 12 | 13*
CCCCOC(=O)c1ccc(NC(=O)CSC2=Nc3ccccc3C3CC=NN23)cc1 (configuration not stated) | 1 | -2 | -2 | -4 | 14 | 11 | x | x
COc1ccc(OC(=O)N2C/C(=C/c3ccccc3)C(=O)/C(=C\c3ccccc3)C2)cc1 | 75* | 2 | -3 | 0 | -1 | 7 | 104* | 107*
COc1ccc(C(NC(=O)/C=C/c2ccco2)c2ccc(OC)cc2)cc1 | 25* | -1 | 1 | 1 | 14 | 15 | 66* | 46*
C[C@H]1C2CC(OC(=O)Nc3ccccc3C(F)(F)F)C(C2)[C@H]2CCCCN21 (some centres not stated) | x | 1 | -2 | -1 | 4 | 7 | x | x
COc1ccc(NC(=O)C(c2cccc3ccccc23)n2c(=O)c(-c3ccco3)nc3ccccc32)cc1 (configuration not stated) | 26* | -1 | -3 | -2 | 1 | 20 | 23* | 3
COCOc1cc(O)c(C(=O)/C=C/c2ccccc2)c(OCOC)c1 | 41* | 0 | -1 | 6 | -5 | 2 | 69* | 63*
O=C(N[C@H](C(=O)N1CCC[C@H]1C(=O)NCCc1ccccc1Cl)c1ccccc1)C1CCCC1 | x | 0 | 1 | -6 | 2 | 1 | x | x
